ELG1 DNA repair: blocks ELG1-dependent DNA repair in HEK293T cells | HEK293T ELG1-luciferase reporter, luminescence, 16 h; DNA damage induced by 5-fluorouridine | Potency, µM (doses to about 46.1 µM), for the others: top-dose activity change, negative = inhibition, hits mostly inhibitors | actives 2.3% (n = 330,000) | AID 504467; note: potency is the fitted concentration of half-maximal effect; nearly all actives have a fitted effect of over 55% in size
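DMSO vehicle served as the neutral condition. Each well held 2,000 cells given 5-fluorouridine plus compound; after 16 hr at 37 °C/5% CO2, ONE-Glo was added and luciferase measured 30 min later.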
Giardia killer: kills Giardia lamblia | Giardia lamblia trophozoite viability | activity change, % at 7.66 µM, hits read low | actives 0.15% (n = 340,000) | AID 540267; in the data active = activity change below about -80%; inconclusive = between about -30% and that limit;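 note: parasites exposed to compound for two days anaerobically before the ATP read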
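Luminescent ATP signal served as the viability read-out, measured 15-30 min after adding ATP detection reagent to trophozoites that had been incubated with compounds for 48 hrs at 37 deg C anaerobically at 100 cells/well.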
Sfp inh: Sfp phosphopantetheinyl transferase inhibition; Q9F4F7; Biochemical Sfp PPTase activity, qHTS; Potency, µM, inactives show largest response in the series, negative = inhibition, most hits filed as inhibitors; actives 3.5% (n = 310,000);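 note: the enzyme is Sfp with the accession as filed and its product quenches rhodamine fluorescence; potency is the fitted concentration of half-maximal effect; 0% = enzyme reaction without inhibitor and -100% = no enzyme wells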
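After 15 min at room temperature with compound, 15 nM Sfp received 5 uM rhodamine-CoA plus 12.5 uM BHQ-2-ybbR (50 mM Hepes pH 7.6, 10 mM MgCl2). Rate came from the fluorescence difference over 30 min, ex 525/em 598 nm.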
FBPA coupling cs: coupling enzyme interference in Giardia aldolase counter-screen. coupling enzyme system counterscreen, AmpLite Red fluorescence. actives 0.67% (n = 290,000). activity change, negative = inhibition, % at 58.2 µM, hits read low. AID 2472; in the data active = activity change below about -30%
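Counterscreen of the coupled detection system alone, without aldolase: glyceraldehyde-3-phosphate coupling enzymes plus AmpLite Red readout. Compounds at 57.5 uM final, 10 min RT preincubation, 20 min RT reaction, fluorescence 525/598 nm.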
Starred values were filed as active, the others as inactive; ? = inconclusive; · = no result given; ! = not active in a repeat. Sampled rows, rich in hits. Any-hit rate of the full collection: about 5.5%. Unless noted, calls come from the whole dose curve; as a rule, active = well fitted curve in the direction sought with a large enough effect; inconclusive = small, poorly fitted or top-dose-only effect, or another doubt; inactive = no such curve, though single readings can be large; an effect the other way counts as inactive or inconclusive. Unless noted, % is set by controls: 0 for no effect and ±100 for the full control effect.

SMILES	ELG1 DNA repair	Giardia killer	Sfp inh	FBPA coupling cs
CCN(CC)c1nc(N)nc(NS(=O)(=O)c2ccc(Cl)cc2)n1	-13%	-1	-2%	-33*
O=C(O)CCCCCNS(=O)(=O)c1cccc2nsnc12	5%	13	33%	3
CCCCn1c(N)c(N(C)C(=O)c2cn(-c3ccccc3)nc2-c2ccccc2)c(=O)[nH]c1=O	13%	6	·	·
Cc1cc(C)c(S(=O)(=O)N2CCCCC2CCNC(=O)C(=O)NCc2ccco2)c(C)c1 (stereo not given)	?	3	·	·
COC(=O)C1CCN(C2=C(NS(=O)(=O)c3ccc(Cl)cc3)C(=O)c3ccccc3C2=O)CC1	0%	-5	-15%	-25
O=c1c(-c2cccs2)nc2cncnc2n1Cc1ccc(F)cc1	·	·	18%	3
CCN(CC(=O)NCc1ccc(F)cc1)C(=O)/C=C/c1ccco1	0%	0	22%	-40*
CC(OC(=O)c1cccc(S(=O)(=O)N(C)C)c1)C(=O)NCc1ccc2c(c1)OCO2 (stereo not given)	-4%	1	·	·
O=C1CCCC2=C1C(c1ccco1)Nc1ccc3ccccc3c12 (stereo not given)	-14%	-15	45µM*	-9
CC1(C)CC23C(=O)CCC(O)C2(C)CCC13 (stereo not given)	·	·	20%	3
COc1cc(NC(=S)Nc2cccc(C)n2)cc(OC)c1OC	-17%	31	20%	0
O=C(/C=C/c1ccco1)Nc1cccc(C(=O)Nc2ccccc2C(=O)O)c1	1%	0	56µM*	7
O=C(COC(=O)c1cccc(Br)c1)NCCc1ccccc1	6%	16	1%	4
c1ccc(CCNc2nc(-c3ccccn3)cs2)cc1	?	3	20µM*	-8
CN(C)Cc1ccccc1-c1cc(-n2ccnc2)ncn1	·	·	50µM*	1
CC1=C(C)/C(=N\OS(=O)(=O)c2ccccc2)C=CC1=O	?	11	40µM*	-77*
CCOc1cccc(C2C(C(=O)c3ccc(C)o3)=C(O)C(=O)N2c2nccs2)c1 (stereo not given)	1%	-5	56µM*	-14
O=C(/C=C/c1ccc[nH]1)c1ccccc1	?	-10	56µM*	-5
c1cncc(-c2cc(-n3ccnc3)ncn2)c1	·	·	79µM*	5
CCN(CC)c1ccc(NC(=O)c2ccccn2)cc1S(=O)(=O)Nc1ccccc1OC	8%	-11	·	·
O=C(N/N=C/c1cccc2ccccc12)c1ccncc1	8%	-25	-4%	-4
COc1cc(C(C)=O)ccc1OCC(=O)Nc1ccccc1N1CCCCC1	5.2µM*	-4	·	·
CN(C)C=Nc1ccc2nc3c(cc2c1)[nH]c1ccccc13	?	-89*	0%	-11
Cc1cc(/C=C2\SC(=S)NC2=O)c(C)n1-c1ccccc1	?	-16	-26%	-1
O=C1C(Cl)=C(Nc2ccc(O)cc2)C(=O)c2ccccc21	?	-21	-22%	-26
SMILES	ELG1 DNA repair	Giardia killer	Sfp inh	FBPA coupling cs
Cc1cc(=O)[nH]c(NN=C2C3CC4CC(C3)CC2C4)n1	6%	-9	45µM*	1
O=c1cc(CN2CCN(S(=O)(=O)c3cccc(Cl)c3)CC2)c2ccc(O)cc2o1	?	-14	·	·
CC(=O)c1ccc(/C=C/c2nc3ccccc3n2C)o1	?	-13	50µM*	-5
O=C1c2cccc3cccc(c23)C(=O)N1c1ccc(O)cc1	5%	?	50µM*	2
CCCCCCCCCCCCCCCCn1cc[n+](Cc2ccccc2)c1C	·	·	13µM*	0
O=S1(=O)N=C(N(CCO)/N=C/c2ccc(Br)cc2)c2ccccc21	1%	4	12%	1
O=S(=O)(NC1CCc2ccccc21)c1ccc(S(=O)(=O)N2CCCC2)cc1 (stereo not given)	26µM*	-5	7%	-1
CC(=O)N1C2(C=CC1(C)C(=O)NCCN1CCOCC1)CCCCC2 (stereo not given)	·	·	21%	7
COc1ccccc1-c1nc2c3ccccc3nc(=S)n2[nH]1	8%	-17	45µM*	-14
